Out of some 190,000 compounds screened, about 930 (0.49%) were called active. This is one part of the list. Measured potencies and affinities stand elsewhere. A number with no mark means an inactive call.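 Rule for the calls: active = z-score of insulin promoter reporter brightness in nuclei below -3 at 5 µM, with at least 500 cells counted; inconclusive = wells with under 500 cells, flagged as toxic or sparse; inactive = the rest.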

The nature of this assay: insulin promoter down-regulators in MIN6 cells, imaging, high-content screening, mouse beta cells (AID 1628). Particulars: MIN6 insulin promoter GFP reporter, at 5 µM, active compounds read low.
Consider `CCOc1cc2[nH]c(=S)n(CCCN(CC)CC)c(=O)c2cc1OCC`, for which the z-score was 0.51.
In the case of `CCOC(=O)N1CCC(N2Cc3cccc(C(=O)N4CCN(c5cccc(C)c5C)CC4)c3C2=O)CC1`, the z-score was 2.62.
Then `Cc1cccc(Nc2nc(N)nc(CN3CCN(c4ccccc4)CC3)n2)c1`, with -1.36; and `CCN1C(=O)/C(=C/C=C2\N(CC)c3cc(S(=O)(=O)N(C)C)ccc3N2c2ccccc2)SC1=S`, with 13.2.
With `COC(=O)CSc1nc2ncc(Cl)cc2[nH]1` the figure was -4.43 (active); with `CN(C)c1ccc(C(=O)N/N=C/c2cc(Br)cc(Br)c2O)cc1`, 4.65.
For `CCOC(=O)c1ccc(NC(=O)C2CC2)cc1`, the z-score was -4.4 (active).
`COc1ccc(C)cc1NC(=O)COC(C)=O`: the z-score was 3.48.
Turning to `CN(c1cccc(Cl)c1)S(=O)(=O)c1cccc(C(=O)NC2=NCCS2)c1`, the z-score is 3.48.
With `Cc1cccc(-c2nnc3sc(-c4ccccc4C)nn23)c1` the figure was -3.32 (active); with `O=C(c1cc([N+](=O)[O-])ccc1N1CCCC1)N1CCCC1`, 3.06.
Consider `COc1ccc(CC(=S)N2CCOCC2)cc1`, for which the z-score is -4.87 (active).
As for `COC(CNC(=O)CSCc1nc(-c2ccc(SC)cc2)oc1C)OC`, the z-score was 2.32.
Take `CCOc1ccc(-c2nnn(CC(=O)c3ccc4c(c3)OCCO4)n2)cc1`: the z-score is -0.23.
On to `O=C(C1=C(O)C(=O)N(c2nccs2)C1c1ccccc1)c1cc2ccccc2o1` (stereo unspecified), for which the z-score is 13.5.
For the compound `CC(C)(C)c1cc(C(=O)NCc2cccnc2)ccn1`, the z-score is 4.34.
Regarding `CCO[C@@H]1OC(C(=O)Nc2ccccc2)=C[C@H](c2ccc(C(F)(F)F)cc2)[C@H]1CCCO`, the z-score was -3.04 (active).
With `CCOC(=O)/C(=C\C=C1/Sc2cc(OCC)c(OCC)cc2N1CC)C(C)=O` the figure was 16.7; with `Cc1cccc(OCC2=N/C(=C\N(C)C)C(=O)O2)c1`, 2.11.
On to `CCOC(=O)CC1C(=O)NCCN1c1nc2ccc(C)cn2c(=O)c1/C=C1\SC(=S)N(CC(C)C)C1=O` (stereo unspecified), for which the z-score is 10.8.
With `Cc1ccc(C(=O)COC(=O)CNC(=O)c2ccc(N3C(=O)c4ccccc4C3=O)cc2)cc1C`, the z-score is -3.38 (active).
With `O=Nc1c(O)n(Cc2ccc(Cl)cc2)c2ccccc12`, the z-score was 3.05.
With `Nc1cccc2c1C(=O)N(C(=O)c1cccc(S(=O)(=O)N3CCCC3)c1)C2=O` the figure was 3.15.
With `O=S(=O)(Nc1cc2nc3ccccc3nc2n1Cc1ccccc1)c1ccc(Cl)cc1` the figure was 15.3; with `COc1cccc2c(=O)n(CC(=O)Nc3cccc(F)c3)ccc12`, 3.43.
Consider `COc1cc2c(cc1OC)C(C)=NCC2`, for which the z-score was 0.45.
In the case of `COc1ccc2c(c1)oc(=O)c1ccccc12`, the z-score was -0.04.
Consider `N#CC(C#N)=C1C=C2C=C(N3CCOCC3)CCC2CC1` (stereo unspecified), for which the z-score is 15.6.
As to `O=C(Cn1cnc2c(cnn2-c2ccc(F)cc2)c1=O)N1CCCc2ccccc21`, the z-score was 1.13.
With `CCn1cc(C(=O)O)c(=O)c2cnc(N3CCN(C(=O)Nc4cccc5ccccc45)CC3)nc21`, the z-score was -5.9 (active).
For `CCOC(=O)c1sc(NC(=O)c2sccc2C)cc1C`, the z-score is 3.1.
`Cc1ccc(SCc2cc(-c3ccc(Cl)cc3)no2)cc1`: the z-score was 3.09.
Take `CCc1c(C(=O)Nc2ccncc2)csc1C`: the z-score was -4.62 (active).
In the case of `O=C(Nc1ccc(Br)cc1)C(c1ccccc1)c1ccccc1`, the z-score is -0.28.
On to `Fc1ccc(C2NCCn3cccc32)cc1` (stereo unspecified), for which the z-score is 3.94.
Take `Cc1ccccc1C(=O)N1CCc2ccccc2C1`: the z-score is 3.99.
As for `CCOC(=O)Cn1c(=N)n(CCOc2cccc(C)c2)c2ccccc21`, the z-score is -4.7 (active).
`COc1ccc(-c2cc(C(F)(F)F)nc(SCC(=O)NCCN3CCOCC3)n2)cc1OC`: the z-score was 0.28.
Take `COc1cc(N=Nc2cccc(S(N)(=O)=O)c2)c2ccccc2c1N`: the z-score was 5.92.
Consider `CCC(C)(C)n1nnnc1C(c1cccc(C#N)c1)N1CCN(c2cccc(C)c2C)CC1` (stereo unspecified), for which the z-score was -3.1 (active).
Regarding `Oc1c(C=NCc2ccc(F)cc2)[nH]c2ccc(Br)c(Cl)c12`, the z-score was 4.06.
For the compound `Cc1cccc(C2C3=C(Nc4[nH]n(-c5ccccc5)c(=O)c42)c2ccccc2C3=O)c1` (stereo unspecified), the z-score was -4.1 (active).
For `N#Cc1cccc(NC(=O)COC(=O)CCc2nc3ccccc3c(=O)[nH]2)c1`, the z-score is 1.59.
As to `O=[N+]([O-])c1ccc(N/N=C/c2ccc[nH]2)cc1`, the z-score is 12.9.
Consider `CCN1CC=C2C(C1)C(c1ccc(Cl)s1)C(C#N)=C(N)C2(C#N)C#N` (stereo unspecified), for which the z-score is 15.5.
Turning to `O=C1C=C(c2ccccc2)C[C@H](c2cccs2)[C@H]1n1nnc([N+](=O)[O-])n1`, the z-score is -3.36 (active).
Turning to `CCCNC(=O)Cn1c(=O)/c(=C\c2ccc(-c3ccc([N+](=O)[O-])cc3)o2)s/c1=C\C(=O)C(C)(C)C`, the z-score was 18.3.
`COCCNC(=O)Cc1ccc(F)cc1`: the z-score is 3.03.
Then `C/C(=N/Nc1nc(-c2ccccc2)cc(-c2ccccc2)n1)c1ccc(N)cc1`, with -3.67 (active); and `Cc1ccccc1C(=O)NCCCc1ccccc1`, with -5.2 (active); and `CCCOc1cc(N(CC)CC)ccc1/C=C(/C#N)c1nc2ccc(C)cc2[nH]1`, with 15.5.
As to `O=S1(=O)N=C(N(CCO)/N=C/c2ccncc2)c2ccccc21`, the z-score was 2.42.
`Cc1ccc(C)c(N=Nc2ccc(O)c3ncccc23)c1`: the z-score is -4.77 (active).
Take `O=C(NCc1ccccn1)c1ccc(Cn2cc(Br)cn2)o1`: the z-score is -3.96 (active).
For the compound `COC(=O)CN(C(=O)CSc1nnc(-c2cccc(OC)c2)o1)c1ccc(OC)cc1`, the z-score was -0.85.
For the compound `CN(C)/C=C1/Nc2ccccc2C1=O`, the z-score is 4.71.
Then `CCc1cccc2cc3c(N)c(C(=O)Nc4ccc(S(=O)(=O)N5CCCC5)cc4)sc3nc12`, with 8.59; and `CC(C)OC(=O)CN1C(=O)S/C(=C/c2ccc(N3CCCCC3)o2)C1=O`, with 6.58; and `c1ccc(CSc2ccc(-c3ccccn3)nn2)cc1`, with 4.07.
With `CC(C)CC(=O)c1c[nH]c(C(=O)NCCc2ccccn2)c1` the figure was -3.63 (active).
On to `COc1ccc2nc(NC(=O)c3cccc(OCc4c(C)noc4C)c3)sc2c1`, for which the z-score is -3.94 (active).

These data come from PubChem BioAssay AID1628 (Sanford-Burnham Center for Chemical Genomics, 2009).
